# Data as given in PubChem BioAssay AID1865 (National Center for Advancing Translational Sciences (NCATS), 2009).
# The whole screen tested about 280,000 compounds, of which about 540 (0.19%) were called active. Another 2% or so got no clear call; they are omitted. The sample as a whole holds a higher share of actives than the screen did. A number with no mark means an inactive call. Calls come from the whole dose curve; as a rule, active = well fitted activation curve with a large enough effect; inconclusive = small, poorly fitted or top-dose-only effect; inactive = flat fitted curve, though single readings scatter.
# Experiment: Quantitative High-Throughput Screen for Regulators of Epigenetic Control; note: nearly all actives have a fitted effect of over 60% in size; for GFP activation: % of control where 0% means no effect
# Settings: murine LDR cells, GFP reporter derepression, 30 h; series mostly up to 53.9 µM; GFP activation: at the top concentration
# Summary of the method: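 Readout is the number of GFP-expressing murine LDR cells, counted by cytometry following washing. Cells were treated with compound for 30 h at 37 C; the stably integrated CMV-GFP locus is normally silent.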
# Potency is the fitted concentration of half-maximal effect.
Compound,GFP activation [%],Potency
COc1cccc(CNCc2c(C(=O)O)n(Cc3ccc(C)cc3)c3cc(C)ccc23)c1OC,2.35,
COc1ccc(S(=O)(=O)c2c(Nc3cccc(Cl)c3)sc(C(=O)c3ccccc3)c2N)cc1,0,
O=S(=O)(NCC(c1ccccc1)N1CCc2ccccc21)c1ccccc1 (stereo not given),-4.06,
CN(c1ccccc1)c1ccc(/C=c2\s/c(=C(/C#N)C(=O)C(C)(C)C)n(Cc3ccco3)c2=O)cc1,,6.31 µM (active)
CCc1ccc(CNCc2c(C(=O)O)n(Cc3ccc(F)cc3Cl)c3cc(OC)ccc23)cc1,0,
O=C(Nc1c(-c2ccc(F)cc2)nc2ccccn12)c1cccc(F)c1,0.225,
CCOC(=O)CC(=O)CSc1nc(-c2ccccc2)cc(-c2ccc(Cl)cc2)c1C#N,3.16,
CSc1ccccc1-c1nnc(NC(=O)c2ccc3c(c2)OCCO3)o1,-1.64,
COc1cc(Cl)c(C)cc1NC(=O)CCc1nc2cccnc2n1Cc1cccs1,-2,
CC(=O)c1ccc(NC(c2ccc(F)cc2)c2nnc(-c3ccccc3)o2)cc1 (stereo not given),1.06,
CCOc1cc(C(=O)NCCc2csc3nc(-c4ccc(C)cc4)nn23)cc(OCC)c1OCC,-1.23,
COc1ccc(-c2cn3nc(N4CCCC(C(=O)NCCCOC(C)C)C4)sc3n2)cc1 (stereo not given),1.23,
Cc1cc(Cl)ccc1NC(=O)Cc1ccc(NC(=O)N2CCCCc3ccccc32)cc1,0,
Cc1cccc(C)c1-n1ncc(C(=O)NCCCN2CCCCC2)c1C1CCN(C(=O)OC(C)(C)C)CC1,0,
Cc1nn(C(C)C(=O)Nc2ccc(C(C)C)cc2)c(=O)c2c1sc1ccccc12 (stereo not given),1.04,
Cc1ccc(Cl)cc1N(C)C(=O)C1CCCN(c2ncnc3onc(-c4ccc(F)cc4)c23)C1 (stereo not given),-0.432,
CC1CCC(N2CC(=O)N(CCC3=CCCCC3)C(c3ccc(F)cc3)C2=O)CC1 (stereo not given),0.552,
COc1ccc(Nc2ncc3c(n2)CCN(C(=O)OC(C)(C)C)C3)cc1,7.82,
CCOC(=O)c1cccc(NC(=O)Cn2cnc3nc4c(cc3c2=O)CCCC4)c1,-1.69,
CCOC(=O)c1ccc(NC(=O)CC2C(=O)N(c3ccccc3)C(=O)N2Cc2cccs2)cc1 (stereo not given),-0.348,

Compound,GFP activation [%],Potency
O=C(c1cccs1)N1CCCC(c2nc(-c3ccc(F)cc3)no2)C1 (stereo not given),-1.01,
COc1ccc(C(=O)CSc2nc(C)cc(C)n2)cc1[N+](=O)[O-],1.6,
CC1(C)N=C(SCc2ccccc2Cl)c2ccccc2N1,0,
COc1ccccc1NC(=O)c1ccc(C)s1,0,
Cc1c(CNC(C)c2ccccc2)c(C(=O)O)c(C)n1Cc1c(F)cccc1Cl (stereo not given),0.98,
COc1ccc(C2C(=O)N(C3CCCCCC3)CC(=O)N2CCc2ccc(Cl)cc2)cc1OC (stereo not given),0.873,
CCOc1ccccc1C(=O)Nc1ccc(S(=O)(=O)N2CCCCC2c2cccnc2)cc1 (stereo not given),2.78,
Cc1ccccc1-n1nnc2c(=O)oc3ccccc3c21,,15.8 µM (active)
COc1ccc(CCNc2ncnc3c2cnn3-c2ccc(C)cc2)cc1,1.31,
COCCCNC(=O)c1ccc(NC(=O)c2nsc3ccccc23)cc1,2.2,
O=C(CSc1oc(-c2ccco2)nc1S(=O)(=O)c1ccccc1)c1ccc(Cl)cc1,-0.954,
Cc1cccc(C(CC(=O)NCC2(c3ccccc3)CCCC2)c2ccccc2)c1O (stereo not given),-0.962,
CCOC(=O)C(=Cc1ccccc1OC)C(=O)OCC,,22.4 µM (active)
COc1ccc(C(=O)N2CCC(c3nc4ccccc4o3)CC2)cc1,0,
CN(C)c1ccnc2sc(C(=O)c3ccccc3)c(N)c12,-2.99,
Cc1ccc(Cl)cc1N1CCN(C(=O)c2cnc3c(-c4ccc(F)cc4)c(C)nn3c2C)CC1,0.833,
Cc1cccc(N2CCN(c3c(CN4CCCC4)c(=O)oc4ccccc34)CC2)c1C,-0.594,
COc1ccc2c(c1)c(=O)c(C(=O)c1ccccc1)cn2CC(=O)Nc1ccc2c(c1)OCCO2,-0.734,
COc1cccc(Cn2c(CNS(=O)(=O)c3ccc(Cl)s3)nc3cccnc32)c1,1.14,
Cc1oc(C)c2c(=O)cc(-c3ccc4c(c3)OCO4)cc(OC(=O)c3ccc(Cl)cc3)c12,1.85,

Compound,GFP activation [%],Potency
Cc1cs/c(=N\N=C\c2ccc(O)cc2)n1Cc1ccco1,-1.92,
CCCCOc1ccc(CN2C(=O)C(=O)c3cc(Br)cc(C)c32)cc1OC,-3.95,
Cc1ccc(Nc2c(-c3ccc(N(C)C)cc3)nc3nc[nH]n23)cc1,-0.937,
CC(C)(C)c1ccc(C(=O)NCC(c2ccc(Cl)cc2)N2CCOCC2)cc1 (stereo not given),1.61,
Cc1cccc2c1-c1sc(C(=O)Nc3ccc(F)cc3F)cc1CO2,0,
Cc1ccc(NC(=O)Cc2ccc(NC(=O)N3CCCCc4ccccc43)cc2)cc1,0.833,
CCN1CCN(CCCNC(=O)c2ccc3c(c2)sc2nc(-c4ccc(OC)cc4)cn23)CC1,0,
COc1ccc(OCc2cn3c(C)cc(C)nc3n2)cc1,-0.866,
COc1cccc(N=C2SC(C(=O)Nc3cccc(Cl)c3)CC(=O)N2C)c1 (stereo not given),-1.59,
Cc1ccccc1C(=O)Nc1nnc(S(=O)(=O)N(C)c2ccc(Cl)cc2)s1,3.16,
CCOCCCNC(=O)c1c(NC(=O)Cc2coc3c(C)c(C)ccc23)sc2c1CCC2,-1.02,
COc1ccc(CCNc2ncnc3onc(-c4ccc(Cl)cc4)c23)c(OC)c1,-0.432,
CCCCNc1ccc(-c2nc(-c3ccncc3)no2)cc1[N+](=O)[O-],-2.85,
CCCCn1c(=O)c2oc3ccccc3c2n(CC(=O)Nc2ccccc2OC)c1=O,2.82,
CCOC(=O)C(=CNc1cccc(C)n1)C(=O)OCC,2.11,
Cn1c(C(=O)Nc2cccc(C(F)(F)F)c2)cc2c(=O)n3ccccc3nc21,2.82,
Cc1cccc(NC(=O)Cn2cc(S(=O)(=O)Cc3ccccc3Cl)c3ccccc32)c1,7.01,
CC(C)(C)OC(=O)N1CCC(c2c(C(=O)N3CCN(c4cccc(Cl)c4)CC3)cnn2-c2cccc(Cl)c2)CC1,-1.27,
O=C(CN1C2=NCCN2c2ccccc21)c1cccs1,0,
COc1ccc(NC(=O)CCNS(=O)(=O)c2ccc3c(c2)CCCC(=O)N3)cc1Cl,-1.27,
